The text below walks through data of PubChem BioAssay (NCI).

The nature of assay [1]: NCI Yeast Anticancer Drug Screen. Data for the rad50 strain (AID 155).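 Note: 0% = growth of vehicle-only cultures of the same strain.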 Particulars: S. cerevisiae rad50 strain growth inhibition; at 50.0 µM; active compounds read high. The method in brief: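 A DNA repair-deficient yeast mutant serves as the test organism; compound-induced growth inhibition is calculated against vehicle-treated cells.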
The nature of assay [2]: NCI Yeast Anticancer Drug Screen. Data for the mec2-1 strain (AID 157). Particulars: S. cerevisiae mec2-1 strain, at 50.0 µM, active compounds read high. The method in brief:
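Readout is yeast growth inhibition, normalised to vehicle-treated controls, in the mec2-1 strain exposed to compound.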

Assay [3] is described as follows: NCI Yeast Anticancer Drug Screen. Data for the sgs1 mgt1 strain (AID 161).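 Note: 0% = growth of cultures given vehicle only.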 The note with it: S. cerevisiae sgs1 mgt1 strain, at 50.0 µM, active compounds read high. The method in brief: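 This yeast growth screen uses a strain with defined DNA-repair lesions; compound-treated growth is compared with vehicle-treated growth.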
Assay [4] can be described thus: NCI Yeast Anticancer Drug Screen. Data for the cln2 rad14 strain (AID 165).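 Note: 0% = growth equal to vehicle treated cultures.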 Particulars: S. cerevisiae cln2 rad14 strain, at 50.0 µM, active compounds read high. A digest of the protocol:
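Relative to vehicle controls, growth inhibition of compound-treated cln2 rad14 yeast was recorded.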

The nature of assay [5]: NCI Yeast Anticancer Drug Screen. Data for the bub3 strain (AID 167). Particulars: S. cerevisiae bub3 mutant strain, at 50.0 µM, active compounds read high. The method in brief:
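Inhibition values come from growth of compound-treated mutant yeast normalised to vehicle-treated controls.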

A short description of assay [6]: NCI Yeast Anticancer Drug Screen. Data for the mlh1 rad18 strain (AID 175). Particulars: S. cerevisiae mlh1 rad18 strain growth inhibition; at 50.0 µM; active compounds read high. A digest of the protocol: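 Test agents were incubated with a yeast strain of defined genotype (DNA damage repair defect). Inhibition of growth was derived by comparison with vehicle-exposed cultures.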

Each structure is given as a SMILES string. This is part of a sample that, as a whole, favours compounds with a hit. Of some 79,000 tested, about 15% had one in any assay. A number with no mark means an inactive call. Active and inactive are the calls of the source. Cut-off read from the data, not from the text of the source: active = growth inhibition above about 70%; inactive = the rest.

For the compound `Cc1ccccc1C(c1ccccc1)C(CO)CO` (configuration not stated), the growth inhibition in assay [1] is -1%; in assay [2], 0.15%; in assay [3], 2.9%; in assay [4] it was -64.3%; in assay [5] it was -5.4%; in assay [6], -17.4%.

As to `COC(=O)/C(=C/c1ccccc1)N(C(C)=O)C(C)=O`, the growth inhibition is 0.05% in assay [1]; -1.6% in assay [2]; 10.3% in assay [3]; -1.5% in assay [4]; 13.4% in assay [5]; 8.5% in assay [6].

Regarding `CCCCN=C1Nc2nc(=NCCCC)nc3c(Br)cc(Br)c(n23)N1`, the growth inhibition in assay [1] was 37.2%; in assay [2] it was 20.2%; in assay [3] it was 5.4%; in assay [4] it was 23.4%; in assay [5], -4.9%; in assay [6] it was 21.9%.

Consider `CC(=O)NC1=NCC(CSc2nc3ccccc3s2)S1` (configuration not stated), for which the growth inhibition in assay [1] is -8.45%; in assay [2], -14.3%; in assay [3], 5.65%; in assay [4], -26.2%; in assay [5], 9.7%; in assay [6], 4.3%.

Take `COc1cc2c(cc1N)-c1ccc(N)cc1C2O` (configuration not stated): the growth inhibition in assay [1] is 7.55%; in assay [2] it was 3.65%; in assay [3] it was -9.05%; in assay [4], 17.3%; in assay [5] it was 17.1%; in assay [6], 1.05%.

As to `O=C1C=C/C(=N/c2ccc(O)o2)c2ccccc21`, the growth inhibition in assay [1] was 36.8%; in assay [2], 52.3%; in assay [3], 20.1%; in assay [4] it was 8.4%; in assay [5], 17.8%; in assay [6], 60%.

Take `Cc1ccc2c(c1-c1ccccc1)C(=O)OC2`: the growth inhibition in assay [1] is -5.4%; in assay [2], -3.05%; in assay [3], 2.15%; in assay [4], 5.35%; in assay [5] it was 6.25%; in assay [6], -3.3%.

Take `COC(=O)C(C)C1Sc2ccccc2NC1=O` (configuration not stated): the growth inhibition was 4.6% in assay [1]; 1.85% in assay [2]; -17.3% in assay [3]; -4% in assay [4]; -16.6% in assay [5]; 2.6% in assay [6].

Consider `COc1cccc(N2C(=O)C3c4[nH]c5ccccc5c4C4CCCC4C3C2=O)c1` (configuration not stated), for which the growth inhibition was -36.5% in assay [1]; -47.4% in assay [2]; -20.8% in assay [3]; -8.15% in assay [4]; -50% in assay [5]; -22.4% in assay [6].

For `Cc1cc(C)nc(Sc2c([N+](=O)[O-])ncn2C)n1`, the growth inhibition is 4.1% in assay [1]; -17.3% in assay [2]; -20.9% in assay [3]; 4.65% in assay [4]; 12.6% in assay [5]; -10.3% in assay [6].

Consider `OC1c2ccccc2-c2ccccc21`, for which the growth inhibition in assay [1] is 35.6%; in assay [2] it was 0.95%; in assay [3], -15.4%; in assay [4], -22.3%; in assay [5], 6.8%; in assay [6], 25.2%.

As to `COc1ccc(/C=N/NC(=O)NNC(=O)c2cc([N+](=O)[O-])cc([N+](=O)[O-])c2)cc1OC`, the growth inhibition in assay [1] was 33.2%; in assay [2], 13.3%; in assay [3], 36.7%; in assay [4], 15.4%; in assay [5], 3.6%; in assay [6], 32.4%.

In the case of `CC1(C)Oc2ccc3ccccc3c2C(c2ccc(O)cc2)=C1c1ccccc1`, the growth inhibition was -51.5% in assay [1]; -11% in assay [2]; 5.2% in assay [3]; 7.75% in assay [4]; -3.1% in assay [5]; -20.6% in assay [6].

On to `O=C(CCCCC(=O)OC1CCCCC1)OC1CCCCC1`, for which the growth inhibition in assay [1] is -4.95%; in assay [2], 3.65%; in assay [3] it was -6.45%; in assay [4] it was -60.3%; in assay [5], -1.05%; in assay [6], 10.8%.

On to `CCOC(=O)C(=O)Cc1cc(=O)n(C)c2ccccc12`, for which the growth inhibition in assay [1] was 12.5%; in assay [2] it was 16.1%; in assay [3] it was 16.4%; in assay [4], 1.8%; in assay [5], 13.9%; in assay [6] it was 1.5%.

In the case of `CC(=O)OC1CC2CC1C1CC=CC21` (configuration not stated), the growth inhibition is 35.2% in assay [1]; -2% in assay [2]; -0.4% in assay [3]; 34.1% in assay [4]; 2.4% in assay [5]; 14.4% in assay [6].

Turning to `CN1CCc2cc3c(cc2C(=O)Cc2ccc4c(c2C1)OCO4)OCO3`, the growth inhibition is -14.7% in assay [1]; -13.8% in assay [2]; -8.35% in assay [3]; 10.4% in assay [4]; -13.4% in assay [5]; -27.3% in assay [6].

On to `ClC/C=C/COC1CCCCO1` (configuration not stated), for which the growth inhibition was 6.8% in assay [1]; -8.55% in assay [2]; -8.5% in assay [3]; -13.8% in assay [4]; -7.6% in assay [5]; -8.9% in assay [6].

Regarding `COC(=O)c1cc2c(cc1CC(Cc1ccc3c(c1)CCCC3)C(=O)OC)CCCC2` (configuration not stated), the growth inhibition in assay [1] was -2.1%; in assay [2], 1.35%; in assay [3], -15.2%; in assay [4], 2.35%; in assay [5], -2.25%; in assay [6] it was -5.15%.

As for `CC(C)Cc1cccc(C(C)C)c1NC(=O)CCC(=O)N/N=C1\C(=N/NC(=O)CCC(=O)Nc2c(C(C)C)cccc2C(C)C)C(c2ccc3c(c2)OCO3)Oc2ccccc21` (configuration not stated), the growth inhibition in assay [1] is 5.2%; in assay [2], -21.6%; in assay [3], -5%; in assay [4], -2.7%; in assay [5], 6.75%; in assay [6], 11.2%.

As for `CCCCN(C)CCNc1cc(C)nc(Nc2nc3ccc(Cl)cc3[nH]2)n1`, the growth inhibition in assay [1] was 90% (active); in assay [2], 96.2% (active); in assay [3], 74.9% (active); in assay [4], 96.6% (active); in assay [5], 97.9% (active); in assay [6], 96.2% (active).

As to `COc1ccc(/C=C2\CCC(Cc3ccccc3)(CN(C)C)C2=O)cc1` (configuration not stated), the growth inhibition in assay [1] is 19.6%; in assay [2], -15.3%; in assay [3], 25.3%; in assay [4], 3.7%; in assay [5], -11.8%; in assay [6], -72.4%.

For `S=C(Cc1cccnc1)N1CCOCC1`, the growth inhibition in assay [1] is -7.85%; in assay [2] it was 41.5%; in assay [3], 8.2%; in assay [4] it was -27.9%; in assay [5], 5.15%; in assay [6] it was 45.5%.

In the case of `CCCCCCC(=O)OC(C)CC(C)C` (configuration not stated), the growth inhibition in assay [1] was 6.25%; in assay [2] it was 2.75%; in assay [3] it was -0.75%; in assay [4], -11.2%; in assay [5], -3.7%; in assay [6], 24.2%.

Regarding `C#CCC1CCCC/C1=N\Nc1ccc([N+](=O)[O-])cc1[N+](=O)[O-]` (configuration not stated), the growth inhibition was 2.25% in assay [1]; 3.2% in assay [2]; -4.4% in assay [3]; -1.75% in assay [4]; 4.4% in assay [5]; 4.1% in assay [6].

Take `CS(C)=O.[Cl-].[Cl-].[NH-]CC(O)C[N-]CC(O)CN.[Pt+4]` (configuration not stated): the growth inhibition in assay [1] is -9.2%; in assay [2], -19.7%; in assay [3] it was -20.4%; in assay [4], -9.65%; in assay [5], -3.5%; in assay [6], 9.55%.

As to `CCN(CC)CCOc1cccc(O)c1`, the growth inhibition in assay [1] was -5.95%; in assay [2], -16.1%; in assay [3] it was -12.1%; in assay [4] it was -50.5%; in assay [5], -8.3%; in assay [6] it was -2.9%.

For the compound `Nc1nc(=O)n(C2OC(CO)C(O)C2Cl)cc1I` (configuration not stated), the growth inhibition is 10.4% in assay [1]; -3.8% in assay [2]; 1.1% in assay [3]; -5.1% in assay [4]; 7.8% in assay [5]; -0.75% in assay [6].

As to `CC(C)C(N)C(=O)NO` (configuration not stated), the growth inhibition is -17.1% in assay [1]; 17.9% in assay [2]; -13.4% in assay [3]; 5.05% in assay [4]; -1.7% in assay [5]; -7.3% in assay [6].

Turning to `CCOC(=O)c1cnc(SC)nc1Nc1cccc(Cl)c1Cl`, the growth inhibition in assay [1] is 1.15%; in assay [2], 99% (active); in assay [3], 35.9%; in assay [4], 98.1% (active); in assay [5], 98.8% (active); in assay [6] it was 25.1%.

As to `COc1ccc(-c2ccccc2C(=O)O)cc1`, the growth inhibition was -2.65% in assay [1]; -14.8% in assay [2]; 5.8% in assay [3]; -12.5% in assay [4]; -7.2% in assay [5]; 8.1% in assay [6].

As for `Oc1ccccc1CN1CCOCC1`, the growth inhibition in assay [1] was 22.4%; in assay [2], 9.3%; in assay [3], 26.9%; in assay [4], 13.8%; in assay [5] it was -7.2%; in assay [6], 28.5%.

`CCOC(=O)c1nc2ccc(C(F)(F)F)cc2nc1Nc1ccc(Cl)c(Cl)c1`: the growth inhibition in assay [1] is -22.1%; in assay [2], 4.1%; in assay [3] it was -13.9%; in assay [4] it was -19%; in assay [5] it was -1.35%; in assay [6] it was 6.15%.

Turning to `CCOC(=O)CCC(=O)OCC`, the growth inhibition is 21.6% in assay [1]; 7.05% in assay [2]; 0% in assay [3]; 16.9% in assay [4]; 9.85% in assay [5]; 10.6% in assay [6].

In the case of `O=C(O)c1cc(N2C(=O)c3ccc4c5ccc6c7c(ccc(c8ccc(c3c48)C2=O)c75)C(=O)N(c2ccc(O)c(C(=O)O)c2)C6=O)ccc1O`, the growth inhibition in assay [1] was -8.4%; in assay [2] it was 10%; in assay [3] it was 3.2%; in assay [4], 34%; in assay [5], 1.65%; in assay [6] it was 26.3%.

As to `C/C(=C\c1ccc(OCCN2CCOCC2)cc1)c1ccc2c(c1)C(C)(C)CCC2(C)C`, the growth inhibition in assay [1] is -3.2%; in assay [2], -11.9%; in assay [3] it was 16.1%; in assay [4], -4.95%; in assay [5] it was -20.6%; in assay [6], -25.9%.

With `C=CCc1c(O)c2ccccc2[nH]c1=O`, the growth inhibition in assay [1] was -5.35%; in assay [2] it was 15.6%; in assay [3], -25.9%; in assay [4] it was 12.7%; in assay [5] it was 4.45%; in assay [6], 1.5%.
